High-throughput results from PubChem.
A selection: hits, their analogues and other compounds. The true share with any hit is near 1.6%.
KCNQ2 block = inhibitors of rat KCNQ2 potassium channel | O88943 | CHO-K1 KCNQ2, FluxOR thallium flux, 20 min; active compounds read low | B-score at 10 µM | hit rate 1.1% among 310,000;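 active = fluorescence ratio B-score at most minus 3 library SDs, with starting brightness B-score within 2 library SDs, cut at about -5.5 in these data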
Target sequence (O88943 whole entry, looked up): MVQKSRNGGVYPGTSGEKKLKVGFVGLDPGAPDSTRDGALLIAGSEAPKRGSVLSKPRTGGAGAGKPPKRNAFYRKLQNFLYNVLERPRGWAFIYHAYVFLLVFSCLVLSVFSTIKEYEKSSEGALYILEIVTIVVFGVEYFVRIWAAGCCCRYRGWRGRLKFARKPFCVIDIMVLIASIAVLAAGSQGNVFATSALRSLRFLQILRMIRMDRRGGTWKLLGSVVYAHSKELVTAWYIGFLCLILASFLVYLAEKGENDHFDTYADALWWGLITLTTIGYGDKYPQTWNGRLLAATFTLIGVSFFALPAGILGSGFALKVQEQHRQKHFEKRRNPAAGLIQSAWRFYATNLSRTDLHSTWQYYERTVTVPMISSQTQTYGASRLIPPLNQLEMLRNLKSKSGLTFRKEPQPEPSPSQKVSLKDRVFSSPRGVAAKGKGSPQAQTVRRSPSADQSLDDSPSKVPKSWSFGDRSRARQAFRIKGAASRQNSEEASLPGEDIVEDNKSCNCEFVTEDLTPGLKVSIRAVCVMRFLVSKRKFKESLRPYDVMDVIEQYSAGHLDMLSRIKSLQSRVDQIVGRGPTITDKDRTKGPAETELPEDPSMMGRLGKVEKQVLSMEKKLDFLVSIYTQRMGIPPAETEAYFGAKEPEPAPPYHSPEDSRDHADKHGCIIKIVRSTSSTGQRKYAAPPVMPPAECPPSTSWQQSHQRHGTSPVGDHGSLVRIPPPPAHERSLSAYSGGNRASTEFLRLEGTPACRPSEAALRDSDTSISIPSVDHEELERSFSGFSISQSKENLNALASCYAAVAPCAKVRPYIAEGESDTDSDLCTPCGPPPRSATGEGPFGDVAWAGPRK
KCNQ2 enhance = potentiators of rat KCNQ2 potassium channel. hit rate 0.54% among 310,000. CHO-K1 KCNQ2, FluxOR thallium flux fluorescence; active compounds read high. AID 2239. O88943. B-score at 10 µM;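 active = fluorescence ratio B-score at least 3 SD of library B-scores, with initial fluorescence B-score within 3 of them, cut at about 5.3 in these data; same plate scores as AID 2156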;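 also: B-score of peak minus minimum over baseline fluorescence ratio after K+ and Tl+ stimulus; positive B-score means potentiation of KCNQ2 with more thallium influx and brighter signal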
Numbers without * were called inactive.

What do the screens show for `CCOC(=O)c1ccc(N2CCN(c3ccccc3F)CC2)c(NC(=O)Nc2ccccc2)c1`?
KCNQ2 block: -6.34*; KCNQ2 enhance: -6.34

How did CC(=O)/C(=N\Nc1ccccc1)Sc1cccc2cccnc12 do in these assays?
KCNQ2 block: inactive

What do the screens show for `COc1ccc(Cn2nnnc2C(c2cc3cc(C)cc(C)c3[nH]c2=O)N2CCOCC2)cc1` (centres undefined)?
KCNQ2 block: -6.66*; KCNQ2 enhance: -6.66

Results for Clc1ccc2nc(N3CCNCC3)nc(-c3ccccc3)c2c1 ?
KCNQ2 block: -5.9*; KCNQ2 enhance: -5.9

How did CCOC(=O)C(=CNc1cc(C)ccc1-n1cccc1)C(=O)OCC do in these assays?
KCNQ2 block: inactive; KCNQ2 enhance: 0.44

What do the screens show for `COc1ccc(OCCNC(=S)Nc2cccc3ccccc23)cc1`?
KCNQ2 block: -6.24*; KCNQ2 enhance: -6.24

What do the screens show for `COc1ccc(Cl)cc1Nc1ncnc2sc(C)c(S(=O)(=O)N3CCC(C)CC3)c12`?
KCNQ2 block: -6.69*; KCNQ2 enhance: -6.69

What do the screens show for `O=C(CSc1nnc(COc2ccc(Cl)cc2)o1)N1c2ccccc2CCc2ccccc21`?
KCNQ2 block: -9.41*; KCNQ2 enhance: -9.41

Results for Cc1ccc(C(=O)NCCOC23CC4CC(CC(C4)C2)C3)cc1 ?
KCNQ2 block: -6.03*; KCNQ2 enhance: -6.03

Results for C#CCOc1ccc(/C=C2/C(=O)NN(c3ccc(F)cc3)C2=O)cc1OC ?
KCNQ2 block: inactive; KCNQ2 enhance: 2.76

What do the screens show for `CCN(CCNC(=O)c1ccc(C#N)cc1)c1cccc(C)c1`?
KCNQ2 block: inactive

Results for COc1cc(CNCCN2CCOCC2)ccc1OCc1ccc(Cl)cc1 ?
KCNQ2 block: inactive; KCNQ2 enhance: 0.08

Results for CCOC(=O)C1=C(COC(=O)c2ccc(OC)c(OC)c2OC)NC(=O)NC1C (centres undefined) ?
KCNQ2 block: inactive; KCNQ2 enhance: 1.07

How did NC(=O)c1ccc(N2CCC(C(N)=O)CC2)c([N+](=O)[O-])c1 do in these assays?
KCNQ2 block: inactive; KCNQ2 enhance: 0.08

How did CC1CCc2sc(-c3n[nH]c(=S)o3)cc2C1 (centres undefined) do in these assays?
KCNQ2 block: inactive; KCNQ2 enhance: 2.68

How did O=C(Nc1ccccn1)c1ccc(S(=O)(=O)N2CCCCC2)cc1 do in these assays?
KCNQ2 block: inactive

What do the screens show for `O=c1c2ccc(Cl)cc2[nH]c(=S)n1CCC1=CCCCC1`?
KCNQ2 block: inactive; KCNQ2 enhance: 8.66*

How did COc1ccccc1-c1nnc(SC(C)C(=O)O)n1-c1ccccc1 (centres undefined) do in these assays?
KCNQ2 block: inactive

How did Nc1c(C(=O)Nc2ccccc2Cl)nnn1-c1ccc2c(c1)OCCO2 do in these assays?
KCNQ2 block: inactive

Results for O=C(Cc1ccccc1Cl)Nc1nc2ccccc2[nH]1 ?
KCNQ2 block: inactive

What do the screens show for `CCOC(=O)C1CCN(c2c(C(=O)c3ccccc3)cnc3ccc(CC)cc23)CC1`?
KCNQ2 block: -7.23*; KCNQ2 enhance: -7.23

Results for CCN(CC)S(=O)(=O)c1ccc2c(c1)N(CC(=O)NCCN1CCOCC1)C(=O)CO2 ?
KCNQ2 block: inactive; KCNQ2 enhance: 0.9

What do the screens show for `Nc1nc(-c2cccnc2)nc2sc3c(c12)CCCC3`?
KCNQ2 block: inactive; KCNQ2 enhance: 3.48

How did COC(=O)c1cc(-c2ccc(Br)cc2)on1 do in these assays?
KCNQ2 block: inactive; KCNQ2 enhance: 0.65

What do the screens show for `O=C(NCC1CCCO1)c1ccc2c(c1)N(Cc1ccccc1)CCS2` (centres undefined)?
KCNQ2 block: inactive

Results for Cc1sc2nc(SCC(=O)NCc3ccco3)n(C)c(=O)c2c1C ?
KCNQ2 block: inactive

Results for COc1cccc(NC(=O)c2cc(-c3ccc(OC)cc3OC)nc3ccccc23)c1 ?
KCNQ2 block: -6.41*; KCNQ2 enhance: -6.41

Results for Cc1cccc(Cc2cnc(N3C(=N)SC(C)C3=O)s2)c1 (centres undefined) ?
KCNQ2 block: inactive; KCNQ2 enhance: 6*

What do the screens show for `COc1cccc(NC(=O)CN2C(=O)COc3ccc(S(=O)(=O)N4CCCCCC4)cc32)c1`?
KCNQ2 block: inactive; KCNQ2 enhance: 1.16

How did CC1(C)C(Cl)C(=O)C(C(=O)c2ccccc2)C(=O)C1Cl (centres undefined) do in these assays?
KCNQ2 block: inactive; KCNQ2 enhance: 1.16

How did Cc1nc2ccc(S(=O)(=O)NCC(=O)Nc3ccc(F)cc3)cc2s1 do in these assays?
KCNQ2 block: inactive; KCNQ2 enhance: 0.64

What do the screens show for `CCc1cc(C(=O)N2CCCC(C(=O)c3ccc(Oc4ccccc4)cc3)C2)n(C)n1` (centres undefined)?
KCNQ2 block: inactive; KCNQ2 enhance: 0.8

How did Cc1ccc(-n2nc3c(=O)n(C(C)C(=O)NCc4ccccc4Cl)nc(C)c3c2C)cc1 (centres undefined) do in these assays?
KCNQ2 block: -8.07*; KCNQ2 enhance: -8.07

Results for Cc1noc(C)c1CSc1ccccc1C(=O)O ?
KCNQ2 block: inactive

What do the screens show for `O=C(Nc1cccc(C(=O)N2CCCCC2)c1)c1ccccc1Br`?
KCNQ2 block: inactive; KCNQ2 enhance: 0.57

What do the screens show for `COCCNC(=O)c1cccc(S(=O)(=O)N2CC3(C)CC2CC(C)(C)C3)c1` (centres undefined)?
KCNQ2 block: inactive; KCNQ2 enhance: 0.65

How did CC(C)c1ccc(OCc2ccc(C(=O)N3CCN(c4ccccn4)CC3)cc2)cc1 do in these assays?
KCNQ2 block: -7.5*; KCNQ2 enhance: -7.5

Results for Clc1ccccc1Cn1nnc2ccccc21 ?
KCNQ2 block: inactive; KCNQ2 enhance: 1.37

How did CCOC(=O)/C(N=Nc1ccc2c(c1)OCO2)=C(\C)O do in these assays?
KCNQ2 block: inactive

How did Cc1c(C(=O)NN2CCCCC2)nn(-c2ccc(Cl)cc2Cl)c1-c1ccc(I)cc1 do in these assays?
KCNQ2 block: -9.92*; KCNQ2 enhance: -9.92

How did Cc1ccc(S(=O)(=O)Oc2ccc(/C=C3/N=C(c4ccccc4)OC3=O)cc2)cc1 do in these assays?
KCNQ2 block: -7.43*; KCNQ2 enhance: -7.43

What do the screens show for `Cc1ccc(C(CNS(=O)(=O)c2ccc([N+](=O)[O-])cc2)N2CCN(C)CC2)cc1` (centres undefined)?
KCNQ2 block: inactive; KCNQ2 enhance: 0.47

What do the screens show for `CCCc1cc(=O)[nH]c(SCC(=O)c2cc(C)n(CCOC)c2C)n1`?
KCNQ2 block: inactive; KCNQ2 enhance: 0.18

What do the screens show for `CCCCCN(C(=O)CCC(=O)OCc1ccc(Cl)cc1Cl)c1c(N)n(CCCC)c(=O)[nH]c1=O`?
KCNQ2 block: inactive; KCNQ2 enhance: 0.14

Results for CCN(CC)S(=O)(=O)c1cc(NC(=O)CN2C(=O)NC3(CCCc4ccccc43)C2=O)ccc1C (centres undefined) ?
KCNQ2 block: -5.76*; KCNQ2 enhance: -5.76

Results for O=C1NC(c2cccc([N+](=O)[O-])c2)Oc2ccccc21 (centres undefined) ?
KCNQ2 block: inactive; KCNQ2 enhance: 0.63

Results for Fc1cccc(-c2cc3nc4c(c(N5CCC6(CC5)OCCO6)n3n2)CCCC4)c1 ?
KCNQ2 block: -6.56*; KCNQ2 enhance: -6.56

How did COc1ccc([N+](=O)[O-])cc1NC(=O)C(C)Sc1nc(-c2ccccc2)cs1 (centres undefined) do in these assays?
KCNQ2 block: inactive

What do the screens show for `Cc1ccc(/C=C/C(=O)N2CCN(c3ncccn3)CC2)o1`?
KCNQ2 block: inactive; KCNQ2 enhance: 8.93*
